TTR transcr act = increases transthyretin transcription | AID 1117267 | SH-SY5Y TTR promoter Gaussia luciferase, luminescence; 100% = recombinant luciferase protein wells | actives 1.3% (n = 92,000) | activation, % at 16.7 µM;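 active = activation above the mean of all tested compounds plus 3 SD, cut at about 9.5% in these data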;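 also: cells exposed to compounds for one day before reading; 0% = median of all test compound wells on the plate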
TTR inh HuH7 = decreases TTR transcription in HuH7 cells in activator counter-screen; actives 4% (n = 1,100); inhibition, % at 16.7 µM; HuH7 TTR promoter-Gaussia luciferase reporter, luminescence; shares compounds with TTR transcr act; AID 1117279;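 active = average inhibition above the solvent-only control wells' mean plus 3 SD, cut at about 15% in these data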;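 also: 0% = cells with DMSO only and 100% = cells with inhibitor control FD; inhibitors lower well luminescence so higher value means more inhibition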
TTR act confirm = confirmation of human transthyretin transcription activators. shares compounds with TTR transcr act. SHSY5Y TTR promoter Gaussia luciferase, luminescence; 100% = purified Lucia enzyme wells, no cells. activation, % at 16.7 µM. 1,100 tested, under 10 active;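 active = mean activation above a set limit taken from the earlier primary screen, cut at about 11% in these data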;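 also: 0% = DMSO-treated cells and 100% = recombinant Lucia luciferase without cells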
An asterisk follows results filed as active. This is one part of a sample in which hits are shown more often than they occur.

For COC(=O)[C@]12C[C@H](CC(=O)NCCCN3CCCC3=O)C(=O)N(Cc3cccc4ccccc34)C1=C[C@H](C(C)C)O[C@@H]2C1CC1 the results were TTR transcr act -1.
For COCc1nc2sc3c(c2c(=O)[nH]1)CCCC3 the results were TTR transcr act 2.
`Cc1ccc(Cl)cc1NC(=O)CN1CCOCC1` gave TTR transcr act 4.
`CCC(CC)C(=O)Nc1cc(=O)n(C)c(=O)n1C` gave TTR transcr act -1.
CC(=O)O[C@H]1C=C[C@@H](NC(=O)OC(C)(C)C)C1 was read as TTR transcr act 2.
For O=C(Cc1cccc(NC(=O)C2CCCN(C(=O)c3ccccc3)C2)c1)Nc1ccc(C(=O)N2CCOCC2)cc1 (centres undefined) the results were TTR transcr act 0.
Screening C=CS(=O)(=O)N(C(=C)C(=O)OC)S(C)(=O)=O returned TTR transcr act -1.
Brc1cccc(C2Nc3cccc4cccc(c34)N2)c1 was read as TTR transcr act -2.
For CCOC(=O)[C@@]12CCCC3=C1N(CCC3)C(=O)[C@H]2CC(=O)N1CCOCC1 the results were TTR transcr act 1.
`O=S(=O)(c1ccc(SCc2c(F)cccc2Cl)nc1)N1CCCC1` gave TTR transcr act -1.
`CCC[C@H]1[C@@H](NC(=O)NCC)CC[C@@]23CCCN2C(=O)CCC[C@@H]13` gave TTR transcr act 1.
`CCN(CC)CCNC(=O)C(=O)Nc1cc2c3c(c1)CC(=O)N3CCC2` gave TTR transcr act 6.
For Cc1nn2c(-c3ccccc3)c(-c3ccccc3)nc2[nH]c1=O the results were TTR transcr act -1.
`COc1ccc(S(=O)(=O)NC2CCN(C#N)CC2)cc1` gave TTR transcr act 4.
`Cc1ccc(OCc2nnc(SCC(=O)O)n2-c2ccccc2)cc1` gave TTR transcr act 1.
For N#Cc1ccc(NC(=O)OC2CC3CC2[C@H]2CCCCN2C3)cc1 (some centres undefined) the results were TTR transcr act 1.
`Cc1ccnc2nc(C(=O)Nc3ccc(N4CCOCC4)cc3)nn12` gave TTR transcr act 1.
`CCC(Sc1nc(N)c(NC(=O)c2ccc(Br)o2)c(=O)[nH]1)C(=O)O` (centres undefined) gave TTR transcr act 12*, TTR inh HuH7 -10 and TTR act confirm 0.
For CCOc1ccc(NC(=O)CN(C)C(=O)c2ccncc2)cc1OCC the results were TTR transcr act -1.
Screening CC(=O)c1ccc(OCC(O)CNCc2ccc3c(c2)OCO3)cc1 (centres undefined) returned TTR transcr act 0.
`O=C(Nc1ccccc1)c1cc2n(n1)C(C(F)(F)F)CC(C1CC1)N2` (centres undefined) gave TTR transcr act 14*, TTR inh HuH7 -15 and TTR act confirm 1.
For CC1CCCCN1c1nnc(NC(=O)Cn2c(=O)oc3ccccc32)s1 (centres undefined) the results were TTR transcr act 19*, TTR inh HuH7 -16 and TTR act confirm -1.
COc1cc2c(cc1NC(=O)Nc1cccc(C)c1)oc1ccccc12 was read as TTR transcr act 1.
Screening O=C(NC1CC1)C1CCN(c2ccc(S(=O)(=O)N3CCOCC3)cc2Cl)CC1 returned TTR transcr act -2.
For COc1ccc(C2CC(c3ccccc3)=NN2C(=O)CCC(=O)O)cc1 (centres undefined) the results were TTR transcr act 1.
COc1ccc(N=Cc2[nH]c3ccccc3c2O)cc1 was read as TTR transcr act 14*, TTR inh HuH7 -1 and TTR act confirm 0.
`S=C(NC1CCCC1)N1CCN(c2ccccn2)CC1` gave TTR transcr act 4.
`COC(=O)[C@H]1C[C@@H]1[C@H](NC(=O)c1cc(C)on1)c1ccccc1` gave TTR transcr act 4.
C[C@@H]1CCCN1c1cccc2c1S(=O)(=O)N(C1CC1)CCCO2 was read as TTR transcr act 1.
CCOC(=O)N1CCN(c2cc(N(C)CCO)c([N+](=O)[O-])c3nonc23)CC1 was read as TTR transcr act -1.
CCCc1nc2sc3ccccc3c(=O)c2c(=O)n1Cc1ccccc1 was read as TTR transcr act -1.
Screening C=CCNC(=S)/C(=C(\[O-])c1ccc(Cl)cc1)[n+]1ccccc1 returned TTR transcr act 1.
For CC(C)CN(C(=O)c1cccc(Cl)c1)c1c(N)n(CC(C)C)c(=O)[nH]c1=O the results were TTR transcr act 5.
O=C(CCN1CCCCC1)NCNC(=O)CCN1CCCCC1 was read as TTR transcr act -1.
`CN(Cc1ccccc1)C(=O)OCc1cn(Cc2cccc(F)c2F)nn1` gave TTR transcr act -1.
Screening CC(C(=O)Nc1ccc(C#N)cc1)N(C)CC(=O)Nc1cccc(F)c1 (centres undefined) returned TTR transcr act 9.9*, TTR inh HuH7 -9 and TTR act confirm -1.
CCCCCCCCN1C(=O)[C@@H](CC(=O)N2CCN(C(=O)C3CC3)CC2)C[C@@]2(C(=O)OC)C1=C[C@H](C(C)C)O[C@@H]2C1CC1 was read as TTR transcr act -1.
Screening COc1cccc(C(=O)Nc2nc(-c3ccncc3)cs2)c1 returned TTR transcr act -1.
For O=C(Cc1ccccc1)Nc1cccc(-c2nnc(-c3ccco3)o2)c1 the results were TTR transcr act -4.
`C=CCN1CC(COCCCC)Oc2ccc(Cl)cc2S1(=O)=O` (centres undefined) gave TTR transcr act 5.
For CC(=Nc1ccccc1)C1=C(O)COC1=O the results were TTR transcr act 18*, TTR inh HuH7 -6 and TTR act confirm 0.
CN(C(=O)c1ccc(NC(=O)Cc2ccc(NC(=O)C3CCCN(C(=O)C4CC4)C3)cc2)cc1)C1CCCC1 (centres undefined) was read as TTR transcr act 1.
COC(=O)[C@]12C[C@H](CC(=O)N3CCN(C(=O)C4CC4)CC3)C(=O)N(Cc3cccc4ccccc34)C1=C[C@H](C(C)C)O[C@@H]2C1CC1 was read as TTR transcr act -1.
`Cc1cc(SCC(=O)c2cc3ccccc3o2)nc2ccccc12` gave TTR transcr act 0.
For CCCCC(Sc1nc(N)c(NC(=O)c2ccc(OCC)cc2)c(=O)[nH]1)C(=O)O (centres undefined) the results were TTR transcr act 1.
Screening CCS(=O)(=O)N1Cc2ccccc2CC1C(=O)Nc1ncc(C)s1 (centres undefined) returned TTR transcr act 2.
`C[C@H]1CN([C@@H](C)CO)C(=O)Cc2cc(NC(=O)Nc3ccccc3)ccc2O[C@H]1CN(C)Cc1ccccc1` gave TTR transcr act -3.
For COc1ccc(C(=O)Nc2ccccc2C(=O)O)cc1Cl the results were TTR transcr act 78*, TTR inh HuH7 -9 and TTR act confirm -1.
Screening COP(=O)(O)CCOCCC(CC(C)C)NC(=O)OCc1ccccc1 (centres undefined) returned TTR transcr act 1.
For CC(C)CCNC(=O)[C@H]1COC(O)([C@H](Cc2ccccc2)NC(=O)[C@@H](NC(=O)OCc2ccccc2)C(C)C)CN1C (some centres undefined) the results were TTR transcr act 2.
`O=C(O[C@H]1CC[C@@]23CCCN2C(=O)CCC[C@H]3C1)N1CCCC1` gave TTR transcr act 1.
CC(=O)Nc1nc(-c2ccc(Cl)cc2)nc(C)c1C(C)=O was read as TTR transcr act 36*, TTR inh HuH7 -6 and TTR act confirm 0.
`Nc1nc(NCCCN2CCOCC2)nc(Nc2ccc(Cl)cc2)c1[N+](=O)[O-]` gave TTR transcr act 13*, TTR inh HuH7 -8 and TTR act confirm 0.
O=C(NCCc1c[nH]c2ccccc12)OCc1cn(-c2ccc(F)cc2F)nn1 was read as TTR transcr act 4.
